Among all 330,000 compounds or so, about 4,200 (1.3%) were called active. Entries that show only a call come without a potency. Another 6% or so got no clear call; they are omitted. The call rests on the fitted dose curve; in most records, active means well fitted activation curve with a large enough effect; inconclusive means small, poorly fitted or top-dose-only effect; inactive means no such curve, though single readings can be large or run the other way. For the sample, actives were picked, then their nearest neighbours and some compounds at random.
experiment: qHTS screen for small molecules that induce genotoxicity in human embryonic kidney (HEK293T) cells expressing luciferase-tagged ELG1; conditions: HEK293T ELG1-luciferase reporter, luminescence, 16 h; series mostly up to 46 µM; further: nearly all actives have a fitted effect of over 60% in size
Summary of the method: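 Step 1: seed 2,000 HEK293T ELG1-luciferase cells per well. Step 2: add compound or DMSO, incubate 16 hr at 37 °C. Step 3: ONE-Glo, 30 min at room temperature, read luminescence.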
Potency means the concentration at half of the fitted maximal effect.

Structure (SMILES)	Potency
O=C(C(=O)N1CCc2ccccc2C1)N1CCc2ccccc2C1	inactive
CCCCOc1ccc(-c2nnc(-c3ccco3)o2)cc1	3.66 µM (active)
Cc1onc(-c2c(F)cccc2Cl)c1C(=O)OCC(=O)N1C(C)CCCC1C (centres undefined)	inactive
Brc1ccccc1/C=N/Nc1nc2ccccc2o1	11.6 µM (active)
O=C(NCc1ccco1)c1nn2cccnc2c1Cl	inactive
COc1ccc(-c2[nH]nc(-c3ccccc3)c2-c2nc3ccccc3[nH]2)cc1	inactive
CCSc1ccccc1C(=O)Nc1ccc2c(c1)OCO2	inactive
COc1ccc(CNC(=O)CNC(=O)c2sc3ccccc3c2Cl)cc1OC	inactive
Cc1cc(C(=O)COc2ccccc2Cl)c(C)n1C1CC1	inactive
CCC1CCCCN1C(=S)NC(=O)c1ccco1 (centres undefined)	inactive
C=CC[C@@H](CC(=O)N[C@H](CO)Cc1ccccc1)C(=O)N[C@@H](COC(=O)[C@@H](CC=C)Cc1ccc(F)cc1)Cc1c[nH]c2ccccc12	inactive
CN(C(=O)COC(=O)Cc1ccccc1[N+](=O)[O-])C1CCS(=O)(=O)C1 (centres undefined)	inactive
C/C=C/c1ccc(OCC(=O)NNC(=O)CN(C)S(=O)(=O)c2ccc(C)cc2)c(OC)c1	inactive
COc1ccccc1NC(=O)COC(=O)CNC(=O)C1CCCCC1	inactive
CCN(CC)c1ccc(/C=N/NC(=O)CNC(=O)c2cccs2)cc1	inactive
CC[C@@H]1CCCCc2ccccc2[C@@H](C(=O)C[C@H](O)CC(C)=O)OC1=O	inactive
O=C(Nc1ccncc1)c1cc2ccccc2o1	inactive
Cc1noc(C)c1NC(=O)Nc1ccc2c(c1)C(=O)N([C@H](C)CO)C[C@H](C)[C@@H](CN(C)C(=O)Nc1ccccc1)O2	inactive
CC1CC(=NNC(=O)C2COc3ccccc3O2)CC(C)(C)C1 (centres undefined)	inactive
Cc1ccc(S(=O)(=O)NC[C@H]2O[C@@H](n3cnc4c(N)ncnc43)[C@H](O)[C@@H]2O)s1	inactive
Oc1ccc(N=Cc2sc3ccccc3c2Cl)cc1	inactive
O=C(NCCOc1ccccc1)c1ccccc1	1.64 µM (active)
CCCCNS(=O)(=O)CCNCc1ccccc1OC	inactive
Cc1c(C(=O)Nc2cccc(S(=O)(=O)N3CCOCC3)c2)oc2ccccc12	inactive
CCCCCCOC(=O)NCC(O)c1ccccc1 (centres undefined)	18.4 µM (active)
CCOc1cccc(=O)c2c(C)n(CC3CCCO3)c(C)c12 (centres undefined)	inactive

Structure (SMILES)	Potency
Cc1ccc(S(=O)(=O)N2CCN(C(=O)Cn3c(=O)cnc4ccccc43)CC2)c(C)c1	inactive
CC(=O)Nc1ccc(/C=N/NC(=O)c2cccs2)cc1	16.4 µM (active)
CCOc1ccccc1-c1cc(C(=O)N2CCOCC2)c2ccccc2n1	inactive
Cc1ccc(S(=O)(=O)N2C[C@@H]3CCCC[C@@H]3[C@@H](C)[C@H]2c2cn(Cc3ccccc3)c3ccc(F)cc23)cc1	inactive
CCN(C(=O)COC(=O)c1ccccc1O)c1cccc2ccccc12	inactive
CCN(C(=O)CSc1nnc2ccccn12)C1CCS(=O)(=O)C1 (centres undefined)	inactive
CC[C@]12c3[nH]c4cc(CCC(=O)N(C)C)ccc4c3CCN1C(=O)[C@@H](CC(=O)NCC13CC4CC(CC(C4)C1)C3)C[C@@H]2C(=O)N1CCN(C(=O)C2CC2)CC1	inactive
CC(=O)c1sc(N/N=C\c2ccc(C)cc2)nc1C	18.4 µM (active)
CC(C)COc1ccc(C(=O)NNC(=O)CCC(=O)c2cccs2)cc1	inactive
O=C(Nc1ccn(Cc2ccccc2F)n1)c1ccc(COc2ccc(Cl)cc2Cl)o1	inactive
CCN(CC)c1ccc(/C=N/NC(=O)c2cnccn2)c(O)c1	18.3 µM (active)
C1=C(CCNc2ncnc3c2cnn3-c2ccccc2)CCCC1	2.31 µM (active)
C[C@H](NS(=O)(=O)c1ccc(Cl)cc1)C(=O)OCC(=O)N1CCOCC1	inactive
CCOc1cccc(C(=O)Nc2cnn(Cc3ccccc3)c2)c1	inactive
Cc1ccc2cc(/C=N/NC(=O)[C@@H]3CCCN3)c(Cl)nc2c1	inactive
CCn1c(SCc2ccccc2)nc2cc(OC)c(OC)cc2c1=O	inactive
CN(C(=O)c1cccc(NC(=O)C2CCN(C(=O)OC(C)(C)C)CC2)c1)C1CCC1	inactive
Cc1cccc(NC(=O)COc2ccccc2C)n1	18.4 µM (active)
COc1cc(OC)cc(-c2c(C#Cc3ccsc3)c3cc(-c4ccc(OC)cc4F)ccc3n2C)c1	inactive
Cc1nn(C)cc1N1C(=O)c2cccc3c(N)ccc(c23)C1=O	inactive
Cc1nc2ccc(NC(=O)c3cccc(S(=O)(=O)N4CCOCC4)c3)cc2s1	inactive
CCOC(=O)COc1cc(O)c2c(=O)cc(-c3ccccc3)oc2c1	inactive
C=CCNC(=O)c1ccccc1SCc1c(C)noc1C	inactive
Nc1ccc(-c2sc(N)nc2-c2ccccc2)cc1	inactive
O=C(Nc1ccccc1C(F)(F)F)c1cc(-c2ccc(O)cc2)on1	inactive
CC(C)(C)OC(=O)C1=C(CO)CS[C@@H]2[C@H](NC(=O)Cc3ccccc3)C(=O)N12	inactive

Structure (SMILES)	Potency
COc1ccc(/C=N\NC(=O)c2sc(N)nc2C)cc1OC	inactive
O=C1NC(Cc2ccc(O)cc2)c2nc3ccc(Cl)cc3c(=O)n2-c2ccccc21 (centres undefined)	inactive
Cc1ccc(-c2cn(S(=O)(=O)c3cccc([N+](=O)[O-])c3)nc2N)cc1	inactive
CN(CC(=O)NCCc1ccc(S(N)(=O)=O)cc1)CC(=O)Nc1ccc(F)c(F)c1F	inactive
c1ccc2c(CCN3CCNC[C@H]3Cc3cccc4ccccc34)cccc2c1	inactive
COc1ccc(C(=O)Nc2cc(S(=O)(=O)N3CCCC3)ccc2Cl)cc1	inactive
O=C(CN1C(=O)NC2(CCCCCC2)C1=O)NCc1ccc(F)cc1	inactive
Cc1ccc(C)c(NC(=O)c2ccc(OC(=O)c3ccco3)cc2)c1	inactive
CCC(C)N(C(=O)CSc1ncnc2c1cnn2-c1ccccc1)C1CCS(=O)(=O)C1 (centres undefined)	inactive
O=C(Cn1c(=S)nc2ccccn21)N1CCc2ccccc2C1	20.6 µM (active)
COc1cccc(-n2c(=S)[nH]c3c(oc4ccccc43)c2=O)c1	inactive
Cc1cc(C(=O)NCCc2ccc(Cl)cc2)n(-c2ccccc2)n1	inactive
O=C(COC(=O)c1ccc(F)c(S(=O)(=O)N2CCOCC2)c1)NCc1ccc2c(c1)OCO2	inactive
CCOC(=O)N1CCN(C(=O)COc2ccc3oc4c(c3c2)CCCC4)CC1	inactive
COc1ccc(-c2csc3nc(-c4ccccc4F)oc(=O)c23)cc1OC	inactive
COc1cccc(NC(=O)COC(=O)c2ccc3ccccc3n2)c1	inactive
C[C@H](CO)N1C[C@H](C)[C@H](CN(C)C(=O)Nc2ccc(C(F)(F)F)cc2)Oc2c(NC(=O)c3ccncc3)cccc2C1=O	inactive
COc1ccc2c(Cl)c(C(=O)NCc3ccco3)sc2c1	10 µM (active)
O=C1/C(=C/c2cccs2)CCc2ccccc21	8.2 µM (active)
COc1ccc2oc(=O)c(C(=O)N3CCCc4ccccc43)cc2c1	inactive
COc1ccc(C2CC(c3cccs3)=Nc3ccccc3S2)cc1OC (centres undefined)	inactive
CCCc1cc(=O)[nH]c(SCC(=O)Nc2ccc(S(=O)(=O)N3CCCC3)cc2)n1	inactive
COc1ccc(C(=O)NCCSc2ccccc2C)cc1	4.61 µM (active)
O=C(CSC(=S)N1CCOCC1)c1ccccc1	2.06 µM (active)
O=C(CSc1ccc([N+](=O)[O-])cn1)Nc1ccc(N2CCOCC2)cc1	inactive
c1ccc(CCN2CN=C(Nc3nc4ccccc4o3)NC2)cc1	18.4 µM (active)

Structure (SMILES)	Potency
Fc1ccc2nc(N3CCCCC3)sc2c1	7.31 µM (active)
CCCCCCOc1ccc(OC(=O)c2cccnc2)cc1	inactive
COc1cc(/C=C/C(=O)OCC(=O)NCCCc2ccccc2)ccc1O	inactive
O=C(CSc1nc2ccccc2c(=O)n1-c1ccc(F)cc1)NC1CC1	inactive
COc1ccc(-c2noc(CNC(=O)C(C)Oc3ccccc3)n2)cc1 (centres undefined)	inactive
O=C(COC(=O)c1ccccc1O)NCc1ccco1	inactive
Cc1ccc(S(=O)(=O)NCC(=O)NNC(=O)c2ccc(Br)cc2)cc1C	inactive
O=C(COC(=O)c1n[nH]c2ccccc12)NCc1ccccc1	inactive
Cc1csc(NC(=O)c2ccc(-c3ccc(Cl)cc3Cl)o2)n1	inactive
Cc1ccc(-c2noc(CC(c3ccccc3)c3ccccc3)n2)cc1	inactive
CCSc1nnc(NC(=O)c2ccc(C)cc2)s1	1.64 µM (active)
Cc1noc(C)c1-c1ccc2ncnc(NC(C)c3ccco3)c2c1 (centres undefined)	16.4 µM (active)
Cc1ccc(-n2nc3ccc(NC(=O)/C=C/c4ccco4)cc3n2)cc1C	inactive
CCCc1cc(C(=O)N2CCCC(CO)(CCCc3ccccc3)C2)n(C)n1 (centres undefined)	inactive
N#CC(Cc1cc2ccccc2n1S(=O)(=O)c1ccccc1)OCc1ccccc1 (centres undefined)	inactive
Cc1ccc(C(=O)OCc2nc(N)nc(Nc3ccccc3C)n2)cc1	inactive
COc1cc(/C=C/C(=O)OCC(=O)NC2CC2)cc(OC)c1OC	inactive
O=C1CN(C(=O)COC(=O)/C=C/c2ccc(F)cc2)c2ccccc2N1	inactive
O=C(CN1C(=O)NC(Cc2c[nH]c3ccccc23)C1=O)Nc1ccccc1C(F)(F)F (centres undefined)	inactive
COc1cc2ccccc2cc1C(=O)Nc1ccc(NC(=O)c2cccs2)cc1	inactive
Cc1cccc2c(=O)n3c(nc12)CCCCC3	inactive
CC(C)C(=O)Nc1ccc2c(c1)oc1ccccc12	4.11 µM (active)
FC(F)(F)c1nc2ccccc2nc1N/N=C/c1ccc(Cl)cc1	inactive
COCCn1c(C)cc(C(=O)CN2c3cccc4cccc(c34)S2(=O)=O)c1C	inactive
O=C(Oc1ccc(-c2nc(-c3ccccn3)no2)cc1)c1ccccc1	0.517 µM (active)
O=C(Nc1ccccc1)c1ccco1	inactive

Source: PubChem BioAssay AID504466 (National Center for Advancing Translational Sciences (NCATS), 2011)
